Shown are actives, neighbours in structure and some others; about 2.2% of the full set was active somewhere.
TDP43 rescue: TDP-43 toxicity inhibition in yeast | actives 1.8% (n = 410,000) | TDP-43 expressing yeast growth rescue, BacTiter-Glo, 24 h | Potency, µM (doses to about 46.1 µM), actives largely listed as activators; note: nearly all actives have a fitted effect of over 50% in size
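Readout is BacTiter-Glo luminescence of cell growth, so inhibitors register as activators. TDP-43-expressing yeast at OD600=0.02 in galactose medium, after raffinose pregrowth to mid-log, were incubated with compound for 24 hr at 30 deg C.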
FUS yeast rescue: rescues growth of FUS-expressing yeast; S. cerevisiae FUS-expressing, growth rescue, OD600, 24 h; Potency, µM (series often up to 76.6 µM), actives largely listed as activators; actives 0.24% (n = 390,000); note: nearly all actives have a fitted effect of over 55% in size
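Cultures pregrown in 2.5% raffinose medium are shifted to minimal medium containing 2% galactose to express toxic FUS. Compounds are tested at several concentrations. After 24hr at 30C, growth is quantified at 600 nm absorbance.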
Abeta yeast res: A-beta toxicity reversal in yeast; yeast expressing A-beta42, growth rescue, OD600, 48 h; response scale: 0% DMSO, 100% iron-clioquinol control; Potency, µM (highest dose often 46.1 µM), actives largely listed as activators; actives 0.063% (n = 410,000); note: nearly all actives have a fitted effect of over 55% in size
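Yeast growth medium received pinned compounds, then yeast cells expressing toxic A-beta were added; plates incubated at 30 C for 48 hr. Growth read as absorbance at 600 nm, normalized to DMSO and equimolar FeCl3 plus clioquinol controls.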
Mito fusion act: inhibitors of mitochondrial division or activators of mitochondrial fusion; AID 485298; actives 0.23% (n = 320,000); S. cerevisiae fusion-defective mutant growth rescue, CellTiterGlo 48 h; Potency, µM (titrated, usually from 46.1 µM), hits mostly activators; note: nearly all actives have a fitted effect of over 45% in size
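Compounds are tested for their ability to restore growth of mitochondrial fusion-defective yeast strains at non-permissive 37C in YPEG medium over 48 hours. Viability is quantified by luciferase luminescence.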
aSyn yeast inh: inhibitors of alpha-synuclein toxicity in yeast; Yeast expressing alpha-synuclein, growth rescue, BacTiter-Glo, 24 h; Potency, µM (highest dose often 46.1 µM), actives largely listed as activators; actives 0.14% (n = 370,000); AID 652106; note: nearly all actives have a fitted effect of over 65% in size
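Galactose-induced alpha-syn yeast (OD600=0.02, raffinose-pregrown) + pinned cpd, 24 hr, 30 deg C; growth by BacTiter-Glo luminescence. Growth restoration scores as activation.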
Numbers stand for hits; i = inactive; ? = inconclusive; nt = not tested or not shown; [ ] = remark or other dose. Calls come from the whole dose curve; as a rule, active = well fitted curve in the direction sought with a large enough effect; inconclusive = small, poorly fitted or top-dose-only effect, or another doubt; inactive = no such curve, though single readings can be large; an effect the other way counts as inactive or inconclusive.

SMILES | TDP43 rescue | FUS yeast rescue | Abeta yeast res | Mito fusion act | aSyn yeast inh
O=C(c1ccccc1O)N1N=C(C(F)(F)F)CC1(O)c1ccc([N+](=O)[O-])cc1 (configuration not stated) | i | i | i | i | i
CC1(C(=O)NCc2ccc(F)c(F)c2)Cc2c(-c3ccccc3)ccnc2O1 (configuration not stated) | 35µM | i | i | nt | i
COc1ccc(OC)c(NC(=O)CSc2nnc3ccc4ccccc4n23)c1 | i | i | i | nt | nt
COc1c2c(cc3oc(=O)ccc13)OC(C)(C)C=C2 | ? | i | i | i | i
CCOc1ccc(-c2nonc2NC(=O)c2oc3ccc(Cl)cc3c2C)cc1 | i | i | i | nt | nt
COc1ccc2sc(-c3ccc(N(C)C)cc3)c(C#CC(C)(C)O)c2c1 | i | i | i | i | i
CCOC(=O)C1CCC(CN(Cc2ccc(OC)cc2)S(=O)(=O)c2ccc(C)cc2)CC1 (configuration not stated) | i | i | i | nt | nt
Cc1cc(C)c(O)c(-c2n[nH]c3c2C(c2cccc(O)c2)N(Cc2ccco2)C3=O)c1 (configuration not stated) | i | 31.6µM | i | i | i
O=C(c1ccc(F)cc1)C(CN1CCOCC1)c1ccccc1 (configuration not stated) | 18µM | nt | i | i | i
S=C(NCCCc1cnc[nH]1)NCCCN(Cc1ccc(Cl)cc1)c1ccc(Br)cc1 | nt | nt | nt | nt | i
Cc1ccc(N2CCN(C(=O)C(=O)c3cccc([N+](=O)[O-])c3)CC2)cc1 | 15.8µM | i | i | nt | i
COc1ccc(C(C)=O)cc1CSc1nnc(Nc2ccc(C)cc2C)s1 | 20µM | i | i | 15.8µM | ?
COc1cc(NC(=O)CSCc2cnn(-c3ccccc3)c2-n2cccc2)cc(OC)c1 | i | i | i | ? | i
CC(C)C(=O)N1CCCC1(C)C(=O)Nc1ccccc1 (configuration not stated) | i | i | i | nt | i
Fc1cc(F)cc(-c2oncc2-c2nnnn2-c2ccccc2)c1 | i | i | i | i | i
Cn1c(SCc2cccc(C(F)(F)F)c2)nnc1-c1ccco1 | 20µM | i | i | i | i
CSc1ccccc1NC(=O)N1CCCC(C(=O)c2ccc3c(c2)OCO3)C1 (configuration not stated) | 16µM | i | i | i | i
CCOC(=O)c1cnc2ccc(OCC)cc2c1N1CCN(C)CC1 | i | i | i | i | i
COCCN(CCOC)c1ncnc2c1c(-c1ccccc1)cn2-c1ccc(C)c(Cl)c1 | 25µM | i | i | nt | nt
CCc1ccc(C2=Nn3c(nnc3-c3cccs3)SC2)cc1 | 11µM | i | i | i | i
CC(C)(C)c1ccc(Cn2cnc(-c3ccc([N+](=O)[O-])cc3)c2)cc1 | 32µM | nt | i | i | i
CCCSc1ccc([C@H]2N[C@@](C)(C(=O)OC)[C@H]3C(=O)N(C)C(=O)[C@@H]23)cc1 | i | i | i | i | i
Cc1cccc(-c2cc(NC(=O)c3ccccc3C)n(-c3ccccc3)n2)c1 | 20µM | i | i | nt | nt
Oc1ccccc1C1C=C(c2ccc3c(c2)OCO3)NC(c2ccc(Br)cc2)N1 (configuration not stated) | nt | nt | nt | nt | i
CCCCNc1ccc(/C=C2\C=Cc3ccccc32)cc1 | nt | nt | nt | nt | i
SMILES | TDP43 rescue | FUS yeast rescue | Abeta yeast res | Mito fusion act | aSyn yeast inh
CC(C)(C)C1CCc2nc(NC(=O)Cc3ccccc3)sc2C1 (configuration not stated) | 32µM | i | i | nt | nt
COc1ccccc1NC(=O)C1CCCN(c2ncnc3c2nc2n3CCCCC2)C1 (configuration not stated) | ? | i | i | i | i
COc1cc(C(O)c2nc(-c3ccccc3OC)cs2)ccc1F (configuration not stated) | 18µM | i | i | nt | ?
NC(=O)c1ccc(N2CCN(c3ncc(C(F)(F)F)cc3Cl)CC2)cc1 | i | i | i | i | i
O=C1NC(=O)C(Cc2cccc(Oc3ccccc3)c2)S1 (configuration not stated) | ? | i | i | 11µM | i
O=[N+]([O-])c1cccc(C(=S)N2CCN(c3ccccc3)CC2)c1 | 12.6µM | nt | i | i | i
O=C(O)c1cccc(N2C(=O)CSC2c2ccccc2)c1 (configuration not stated) | i | i | i | i | i
Nc1c(N=Nc2ccc([N+](=O)[O-])cc2)c(S(=O)(=O)O)cc2cc(S(=O)(=O)O)c(/C=C/c3ccccc3)c(O)c12 | nt | nt | nt | nt | i
O=C(CSc1nc2ccccc2n1-c1ccccc1)Nc1ncc(Cl)cc1Cl | 22µM | i | i | 20µM | i
Cc1cc(C(=O)Nc2ccc3c(c2)CCC3)ccc1[N+](=O)[O-] | i | i | i | nt | i
COc1ccc(-c2nc3sc(CCNC(=O)c4ccco4)c(C)n3n2)cc1 | ? | i | i | nt | nt

Screening data (PubChem BioAssay)
